This is one part of a sample in which hits are shown more often than they occur.
AMPAR-TARP mod – modulators of AMPA receptor GluA2-stargazin complexes; O88602+P19491; HEK293 GluA2+stargazin, membrane potential dye (FDSS), glutamate EC50; hits were called plate by plate, in both directions; calls only at 30 µM; 40,000 tested, 3.5% active; AID 1259245;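 active means any of four per-well response measures lying three or more SD from its plate-wide compound average, in either direction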
GIRK2 act – Activators of human GIRK2-containing channels; P48051; HEK293 GIRK2/NPY4 cells, thallium flux fluorescence; activation (% efficacy), % for hits at 37.5 µM; 34,000 tested, under 10 active; AID 1259324;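 active means primary screen hit, no activity in plain HEK293 cells, and in GIRK2-only cells above 5% efficacy rising with concentration; inactive means the rest, including fluorescent compounds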;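 further: efficacy is normalized control-subtracted fluorescence 15 s after thallium addition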
Target sequence (P48051 whole entry, looked up): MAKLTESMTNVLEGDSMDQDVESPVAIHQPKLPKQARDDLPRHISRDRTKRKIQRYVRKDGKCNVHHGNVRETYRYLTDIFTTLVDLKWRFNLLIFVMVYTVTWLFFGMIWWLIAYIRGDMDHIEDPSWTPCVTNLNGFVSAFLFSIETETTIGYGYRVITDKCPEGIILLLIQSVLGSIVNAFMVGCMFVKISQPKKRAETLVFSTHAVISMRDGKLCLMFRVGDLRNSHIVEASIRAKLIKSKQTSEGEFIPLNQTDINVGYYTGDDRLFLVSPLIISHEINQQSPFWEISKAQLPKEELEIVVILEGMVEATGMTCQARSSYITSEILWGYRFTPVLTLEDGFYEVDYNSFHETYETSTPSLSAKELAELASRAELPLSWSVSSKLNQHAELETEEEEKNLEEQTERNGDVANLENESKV
Each line names hits and unclear results; the compound was inactive in the other large screens; [ ] = dose if it differs, or a comment.

CC(Oc1ccccc1F)C(=O)N1CCN(c2ccc3nnc(-c4ccco4)n3n2)CC1 (stereo not drawn)	AMPAR-TARP mod active
CCN(CC)CCSc1ccnc2c1c(=O)n(C)c(=O)n2C	AMPAR-TARP mod active
Cn1c(=O)c2cc(C(=O)NCCN3CCOCC3)sc2n(C)c1=O	AMPAR-TARP mod active
COc1ccccc1C(=O)NCCNc1ccc(Nc2cccc(C)n2)nn1	none (no result: AMPAR-TARP mod)
Cc1ccc(SCC(=O)Nc2sc3c(c2-c2nc4ccccc4s2)CCN(C)C3)cc1	none (no result: GIRK2 act)
CSc1cccc(NC(=O)NCCNc2nc(C)cc(N(C)C)n2)c1	none
O=C(NCCOc1ccc(F)cc1)c1ccc([N+](=O)[O-])cc1	none
O=C(CC1Sc2ccccc2NC1=O)Nc1ccc(Cl)c([N+](=O)[O-])c1 (stereo not drawn)	none
Cc1cc(NC(=O)C(=O)NCC(c2ccccc2)N(C)C)c2ccccc2n1 (stereo not drawn)	none
COc1ccc(NC(=O)CSc2nc(-c3ccc(C)cc3)c3ccccc3n2)c(OC)c1	AMPAR-TARP mod active
O=C(CSc1nc(-c2ccco2)cc(C(F)(F)F)n1)N1CCCCCC1	AMPAR-TARP mod active (no result: GIRK2 act)
CCOc1ccc(NC(=O)CN2CCN(c3nccn3C)CC2)cc1	none (no result: AMPAR-TARP mod)
CCn1nc(C(=O)Nc2nc3c(C(C)C)cccc3s2)cc1C	none (no result: AMPAR-TARP mod)
O=[N+]([O-])c1cccc(NS(=O)(=O)c2ccc3ccccc3c2)c1	AMPAR-TARP mod active (no result: GIRK2 act)
Cc1ccc(Oc2cccc(C(=O)Nc3nc4ccccc4[nH]3)c2)nn1	none
CN1C(=O)CCc2cc(NC(=O)c3ccc4c(c3)OCO4)ccc21	AMPAR-TARP mod active (no result: GIRK2 act)
CC(Oc1ccccc1F)C(=O)Nc1cccc(-c2ccc(N3CCOCC3)nn2)c1 (stereo not drawn)	none
CN(c1nc2c(c(=O)n(C)c(=O)n2C)n1CC(=O)O)C1CCCCC1	none
O=C1CC(NC(=O)NC2CCCCC2)CN1 (stereo not drawn)	none (no result: AMPAR-TARP mod)
CCOc1cccc2sc(NC(=O)c3c(C)cnn3C)nc12	none (no result: AMPAR-TARP mod)
Cc1cccc(NC(=O)CN2N=NC3C(=O)N(c4ccc(F)c(Cl)c4)C(=O)C32)c1C (stereo not drawn)	none (no result: GIRK2 act)
CCCCN1CC(c2nc3ccccc3n2CCOc2ccccc2OC)CC1=O (stereo not drawn)	AMPAR-TARP mod active (no result: GIRK2 act)
C=CCSc1ccnc2c1c(=O)n(C)c(=O)n2C	AMPAR-TARP mod active (no result: GIRK2 act)
O=C(Nc1ccc2c(c1)N(C(=O)C1CC1)CC2)c1cc(Br)ccc1Cl	none
O=C(C1CC1)N1CCc2ccc(NS(=O)(=O)c3ccc4c(c3)CCCC4)cc21	AMPAR-TARP mod active
O=C(Cn1nc(-n2cccn2)ccc1=O)N1CCN(c2ccc(O)cc2)CC1	none
COc1ccc(S(=O)(=O)N2CCN(c3ccc4nnc(-c5ccco5)n4n3)CC2)cc1	AMPAR-TARP mod active
Cc1cccc(C)c1NC(=O)C(=O)NCC1CCN(C(C)C)CC1	none (no result: AMPAR-TARP mod)
CCS(=O)(=O)c1ccc(C(=O)Nc2sc(C(=O)OC)c(C)c2C#N)cc1	AMPAR-TARP mod active
C=CCn1c(=O)c2c(nc3n(-c4cc(OC)ccc4OC)c(-c4ccccc4)cn23)n(C)c1=O	none
COc1ccc(-c2nnc(NC(=O)CCc3ccccc3)o2)cc1OC	none
COC(=O)c1c(NC(=O)c2ccn(C)n2)sc2c1CCN(Cc1ccccc1)C2	AMPAR-TARP mod active
O=C(Nc1ccccc1Cl)N(CCc1ccccc1)Cc1ccccn1	none
Cc1ccc(C)c(Sc2cc(N3CCC(C(=O)NCCN4CCCC4)CC3)ncn2)c1	none
CN1CCN(C(=O)c2cc3c(=O)n(C)c(=O)n(C)c3s2)CC1	AMPAR-TARP mod active
CN1C(=O)Cc2cc(NC(=O)/C=C/c3ccccc3)ccc21	AMPAR-TARP mod active
O=C(Nc1cccnc1)c1ccc(S(=O)(=O)NC2CCCC2)cc1	none
CCCNC(=O)CSc1ccnc2c1c(=O)n(C)c(=O)n2C	none
COc1nn(C)cc1C(=O)Nc1ccc2c(c1)N(C(=O)c1ccco1)CC2	AMPAR-TARP mod active
CS(=O)(=O)Nc1ccc2c(c1)CCCN2S(=O)(=O)c1ccc(F)cc1	none (no result: GIRK2 act)
O=S(=O)(NCC(O)(c1cccs1)C1CC1)c1ccc(F)c(Cl)c1 (stereo not drawn)	none
Cc1ccc(N2CCN(c3ccc(S(=O)(=O)c4ccccc4)nn3)CC2)c(C)c1	none
COC(=O)C1=C(C)N(C)C(=O)NC1c1ccc(OCc2ccccc2)cc1 (stereo not drawn)	none (no result: GIRK2 act)
Cc1ccc(CNC(=O)c2cc3c(=O)n4ccccc4nc3n(Cc3ccco3)c2=N)cc1	none
COc1ccc(-c2nnc(NC(C)=O)o2)cc1OC	AMPAR-TARP mod active
Cc1ccc(Cl)cc1NC(=O)C(=O)NCCCN1CCCC1=O	none
N#Cc1nc(-c2ccc(S(=O)(=O)N3CCCCCC3)cc2)oc1NCCN1CCOCC1	none
O=C(Cc1ccc(Cl)cc1)Nc1ccc(CC(=O)N2CCCC2)cc1	none
COC(=O)C1=C(C)NC(=O)NC1c1ccccc1OCc1ccccc1 (stereo not drawn)	none (no result: GIRK2 act)
CCCc1c(C(=O)Nc2ccccc2F)nnn1-c1ccccc1	GIRK2 act 7.0%[25 µM]
CCOc1ccc(-c2nnc(NC(=O)CC)o2)cc1OCC	AMPAR-TARP mod active
COc1ccc(NS(=O)(=O)c2cccc([N+](=O)[O-])c2)cc1	none (no result: GIRK2 act)
Cc1ccc(Cl)cc1S(=O)(=O)N1CC2CC1C(=O)O2 (stereo not drawn)	none
Cc1cc(=O)n(CC(=O)Nc2cc(C(F)(F)F)ccc2Cl)cn1	none
CC1CN(C(=O)CSc2ccnc3c2c(=O)n(C)c(=O)n3C)CC(C)O1 (stereo not drawn)	AMPAR-TARP mod active
CC(C)S(=O)(=O)c1ccc(CC(=O)Nc2cc(-c3cccs3)nn2CCO)cc1	none
CCOC(=O)N1CCN(C(=O)c2cc(-c3ccc(F)cc3)c[nH]2)CC1	none
O=C(Cc1cccc2ccccc12)NCC#CCN1CCc2ccccc2C1	none
COc1ccc(Cl)cc1N1CC(c2nc3ccccc3n2CC(=O)N2CCOCC2)CC1=O (stereo not drawn)	none
O=C(NCCOc1cccc(C(F)(F)F)c1)c1ccc([N+](=O)[O-])cc1	AMPAR-TARP mod active
COc1ccc(-c2nnc(NC(=O)C3CC3)o2)c(OC)c1	AMPAR-TARP mod active (no result: GIRK2 act)
CCc1ccc(Cc2cnc(NC(=O)c3cc(C)oc3C)s2)cc1	none (no result: GIRK2 act)
CC(C)(C)OC(=O)N1CCC(CO)CC1	none
CC(=O)Nc1ccc(S(=O)(=O)Nc2ccc3c(c2)N(C(=O)c2ccco2)CC3)cc1	none
COc1ccc(S(=O)(=O)Nc2ccc3c(c2)CCC(=O)N3)c(C)c1	none (no result: GIRK2 act)
Cc1ccc(NC(=O)c2n[nH]c3ccccc23)cc1F	none (no result: GIRK2 act)
CCN(C(=O)Cn1cnc2c(-c3ccccc3)csc2c1=O)c1ccccc1	AMPAR-TARP mod active
CCOc1ccc2ccccc2c1C(=O)NCC1CCN(C(C)C)CC1	none (no result: AMPAR-TARP mod)
CSc1ccccc1NC(=O)c1ccc(=O)n(Cc2ccccc2F)c1	none
CCOc1ccc(CNC(=O)Cc2nnc(-c3cccc(F)c3)o2)cc1	none (no result: AMPAR-TARP mod)
CCN1CC(c2nc3ccccc3n2Cc2ccccc2)CC1=O (stereo not drawn)	none (no result: GIRK2 act)
COc1ccccc1NC(=O)c1ccc(S(=O)(=O)N(C)C2CCCCC2)cc1	none (no result: GIRK2 act)
Cc1cc(C)c2c(n1)nn1c(NCc3ccccn3)cc(C)nc21	none
CS(=O)(=O)c1ccc(NC(=S)N2CCN(c3ccc(F)cc3)CC2)cc1	none
COc1ccc2sc(=NC(=O)c3cc(C)no3)n(CCSC)c2c1	AMPAR-TARP mod active
Cc1ccc(NC(=O)Cn2c(=O)n(C3CC3)c(=O)c3nscc32)c(C)c1	none

Source: PubChem BioAssay (several laboratories)
